Rows were chosen to be rich in hits. Some 10% of all compounds tested hit in one or more screens of this group.
SARS PLP yeast = SARS-CoV PLP inhibition in yeast. S. cerevisiae expressing SARS-CoV PLpro, growth rescue. 0.19% of 330,000 active. Potency, µM (series often up to 32.9 µM), actives largely listed as activators; also: nearly all actives have a fitted effect of over 55% in size
Pf growth 96h = P. falciparum growth inhibition at 96 hour, primary screen for plastid delayed-death inhibitors. P. falciparum luciferase reporter growth, 96 h. Potency, µM (titrated, usually from 28.7 µM), usual class: inhibitors. 6.9% of 320,000 active. AID 504834; active = well fitted inhibition curve with a large enough effect; inconclusive = small, poorly fitted or top-dose-only effect, or another doubt; inactive = no such curve, though single readings can be large or run the other way
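Two-generation exposure (96 h) targets delayed-death phenotype. Reporter parasites carrying integrated firefly luciferase, in red cells at 2% hematocrit and 0.05% parasitemia final, kept at 37 C, 5% CO2; luminescence loss indicates inhibition.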
NS1 inh = inhibitors of influenza NS1 protein function; Potency, µM (top dose mostly 46.1 µM); 0.4% of 270,000 active; also: actives are rising curves; nearly all actives have a fitted effect of over 50% in size
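In this qHTS, NS1 from influenza A is expressed in budding yeast, where it slows growth. Cells are switched from glucose to 2% galactose medium (pH 6.0, -URA), treated with compound, and growth recovery is read at OD600.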
Pf growth 48h = inhibits P. falciparum growth in the first generation, 48 h; P. falciparum luciferase growth in erythrocytes, 48 h; Potency, µM (highest dose often 28.7 µM), most hits filed as inhibitors; 5.9% of 310,000 active; AID 504832; active = well fitted inhibition curve with a large enough effect; inconclusive = small, poorly fitted or top-dose-only effect, or another doubt; inactive = no such curve, though single readings can be large or run the other way
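Erythrocytes infected with P. falciparum carrying an integrated firefly luciferase reporter (2% hematocrit, 0.1% parasitemia final) were exposed to compounds in RPMI 1640 with 0.5% Albumax at 37 C, 5% CO2. Growth inhibition was scored as reduced luminescence.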
Each line names hits and unclear results; the compound was inactive in the other large screens; ! = not confirmed by another sample. Unless noted, calls follow the shape of the full dose curve.

CCCCCCCCn1c(=O)c(C(=O)OC)c(N)c2ccccc21	Pf growth 96h inconclusive, Pf growth 48h 14.7µM
CCCCCN(C(=O)CCC(=O)OC(C)C(=O)c1ccc(Cl)cc1)c1c(N)n(CCCC)c(=O)[nH]c1=O (stereo unspecified)	none (no result: NS1 inh)
O=C(CCn1c(=O)c2ccccc2n(Cc2ccccc2)c1=O)NC1CCN(Cc2ccccc2)CC1	Pf growth 96h 8.3µM, Pf growth 48h inconclusive
COc1cc(N2CCCC2)c(OC)cc1/C=C(/C#N)c1ccc(F)cc1	Pf growth 48h 10.4µM
CCN(CC)C(=O)CN1CCC(c2nc3cc(C)c(C)cc3[nH]2)CC1	none
O=C(C1CC(=O)N(c2ccccc2)C1)N1CCN(c2ccccc2F)CC1 (stereo unspecified)	none
O=C(Cn1ncc2c3ccccc3n(Cc3cccc(Cl)c3)c2c1=O)NCc1ccccn1	Pf growth 96h inconclusive
Cc1nc(CSc2nsc(/C=C/N(C)C)c2C#N)cs1	Pf growth 96h 9.3µM, Pf growth 48h inconclusive (no result: NS1 inh)
CC(=O)Nc1ccc(S(=O)(=O)NCc2nc(-c3ccccc3Cl)no2)cc1	none
COc1ccc(Br)c(C(=O)N2CCN(S(=O)(=O)c3cccs3)CC2)c1	Pf growth 48h 3.7µM
COc1ccc(N(C(=O)CNC(=O)c2ccco2)C(C(=O)NCC2CCCO2)c2ccccc2)c(OC)c1 (stereo unspecified)	none
CCOc1cc(C(=O)N[C@@H](C)C(=O)N2CCC3(CC2)NCCc2[nH]cnc23)cc(OCC)c1OCC	Pf growth 48h inconclusive
CCC(C)N1CC(=O)N2C(c3ccc(OC)cc3OC)c3[nH]c4ccccc4c3C[C@H]2C1=O (stereo partly specified)	Pf growth 96h inconclusive, Pf growth 48h inconclusive
Cc1cc(C)c(S(=O)(=O)NCc2nc3nc(C)cc(C)n3n2)c(C)c1	Pf growth 96h 12µM
COc1ccc(-c2nn(-c3ccccc3)cc2C(=O)N2CCOCC2)cc1	Pf growth 96h inconclusive
O=C(Nc1ccc2c(c1)OCO2)c1ccc2c(c1)OCO2	none
C/C(=N\NC(=O)c1cccc(S(=O)(=O)N2CCCC2)c1)c1ccc(C)cc1	Pf growth 48h inconclusive (no result: NS1 inh)
O=S(=O)(c1ccc(F)cc1)c1snnc1-c1ccccc1	Pf growth 96h inconclusive, Pf growth 48h 9.28µM (no result: NS1 inh)
Cc1ccc(NC(=O)c2cc(S(=O)(=O)N3CCCC3)cn2C)cc1C	Pf growth 48h inconclusive
Cn1nnnc1Sc1ncnc2scc(-c3cccc(C(F)(F)F)c3)c12	none (no result: Pf growth 96h, NS1 inh, Pf growth 48h)
Cc1cc(C)c(S(=O)(=O)c2cccc(Cl)c2)c(Cl)n1	Pf growth 96h inconclusive, Pf growth 48h 10µM (no result: NS1 inh)
O=C(NCc1cccnc1)c1ccc(NS(=O)(=O)c2ccc(F)cc2)cc1	Pf growth 96h 6.6µM, Pf growth 48h inconclusive
CC1=C(C(=O)OC(C)C)C(c2cccs2)C(C(=O)OC(C)C)=C(C)N1	Pf growth 96h inconclusive, Pf growth 48h 13µM
O=C(CCCOc1ccccc1)N1CCN(S(=O)(=O)c2ccc(Cl)cc2)CC1	Pf growth 48h 12µM (no result: SARS PLP yeast, NS1 inh)
Cc1ccccc1-n1c(-c2ccoc2)nc2ccccc2c1=O	Pf growth 96h 4.1µM
Cc1csc(SCC(=O)Nc2cc(S(=O)(=O)N3CCOCC3)ccc2N2CCOCC2)n1	Pf growth 96h inconclusive, Pf growth 48h inconclusive
CCOc1ccc2[nH]c(=O)c(C(c3nnnn3CC3CCCO3)N3CCc4ccccc4C3)cc2c1 (stereo unspecified)	SARS PLP yeast inconclusive, Pf growth 48h 10µM
CCOC(=O)c1ccc(S(=O)(=O)Nc2nc3cc(S(=O)(=O)NC4=NCCCCC4)ccc3s2)cc1	Pf growth 96h 13µM (no result: NS1 inh)
COc1ccc(-n2c(=O)c3ccccc3n(CC(=O)OCc3ccccc3)c2=O)cc1OC	none (no result: NS1 inh)
COc1ccc(COC(=O)Nc2cn(C)nc2C(F)(F)F)cc1	none
NC(CS)C(=O)O (stereo unspecified)	Pf growth 48h 4.3µM (no result: SARS PLP yeast, NS1 inh)
Cc1nn(-c2cccc(Cl)c2)c(Cl)c1/C=N/NC(=O)c1cccs1	Pf growth 96h inconclusive, Pf growth 48h 10µM
CNC(=S)N1N=C(c2ccc(C)cc2)CC1c1cc(OC)ccc1OC (stereo unspecified)	Pf growth 48h inconclusive
CC(=O)Oc1c(-c2ccc(Br)o2)oc2ccccc2c1=O	Pf growth 48h inconclusive
Fc1ccc(CNC2CCN(Cc3ccccc3)CC2)cc1	Pf growth 96h 1.2µM, Pf growth 48h 9.3µM
CCN(CC(=O)NC1CCS(=O)(=O)C1)C(=O)c1cc(OC)c(OC)c(OC)c1 (stereo unspecified)	none (no result: NS1 inh)
COc1ccc(/C=N/NC(=O)c2cc(-c3ccc4c(c3)OCO4)n[nH]2)cc1OC	Pf growth 96h 12µM, Pf growth 48h inconclusive
CC1(C)OC1COc1c2ccoc2cc2oc(=O)ccc12 (stereo unspecified)	Pf growth 96h 0.37µM
Cc1cc2c3c(c1)C(C)CC(C)(C)N3C(=O)C2=C(C#N)C#N (stereo unspecified)	Pf growth 96h inconclusive, Pf growth 48h inconclusive
CC(C)(C)c1cc(/C=C(\C#N)C(N)=S)cc(C(C)(C)C)c1O	none (no result: SARS PLP yeast, Pf growth 96h, Pf growth 48h)
O=C(NC1CCCC1)C(c1ccccc1)N(Cc1ccccc1)C(=O)c1csnn1 (stereo unspecified)	Pf growth 96h inconclusive, Pf growth 48h inconclusive
COCCCNC(=O)c1cc2cc3cc(OC)ccc3nc2o1	Pf growth 48h 10.4µM
Cc1ccc(CNc2nc(C)nc3sc4c(c23)CCC4)cc1	Pf growth 96h inconclusive
Nc1cc(=O)[nH]c(SCC(=O)Nc2ccc(N3CCCCC3)cc2)n1	none (no result: Pf growth 96h, NS1 inh, Pf growth 48h)
CCc1ccccc1NC(=O)CSc1nc2n[nH]c(C)c2c(=N)n1-c1cccc(OC)c1	Pf growth 48h 13µM (no result: Pf growth 96h)
CC(C)(C)[C@H]1C=C(C(=O)NCc2nc3ccccc3[nH]2)O[C@@H](OCCCCO)C1	Pf growth 96h 10.4µM, Pf growth 48h inconclusive
Cc1c(N=Cc2c(O)n(Cc3ccco3)c(=O)c3ccccc23)c(=O)n(-c2ccccc2)n1C	Pf growth 48h 12µM
CC(O)C(C)OC(=O)[C@@H]1C[C@@H]2c3cccc4c3c(cn4C(C)C)C[C@H]2N(C)C1 (stereo partly specified)	none (no result: SARS PLP yeast, Pf growth 96h, Pf growth 48h)
O=c1c2cn(Cc3ccccc3)c3ccccc3c-2nn1Cc1ccc(F)cc1Cl	none
O=C(NCc1cccnc1)c1ccc(NS(=O)(=O)c2ccccc2)cc1	SARS PLP yeast inconclusive
COC1CCN(C(=O)c2ccc3oc(C(C)C)nc3c2)CC1	none
COCCn1c(SCC(=O)NC2CC2)nnc1-c1ccco1	none
O=C(NCC(=O)N(Cc1ccccc1)C(C(=O)NC1CCCC1)c1ccco1)c1ccco1 (stereo unspecified)	Pf growth 96h 5.2µM
COC(=O)c1ccccc1S(=O)(=O)NCc1nc2nc(C)cc(C)n2n1	Pf growth 96h 13µM
O=C(CCl)N(CCc1ccccc1)CCc1ccccc1	Pf growth 96h inconclusive, Pf growth 48h 12µM
N/C(CN1CCCC1=O)=N\OC(=O)c1ccc(Cl)c(Cl)c1	none
COc1ccc2c(C(=O)CCl)c[nH]c2c1	Pf growth 96h inconclusive, Pf growth 48h 15µM
COC(=O)C1=C(CSc2nc3c(cc2C#N)CN(C)CC3)OC(N)=C(C#N)C1c1ccc(F)cc1 (stereo unspecified)	Pf growth 96h inconclusive, Pf growth 48h 9.3µM
CCOc1ccc(NC(=O)N2CCC(C(N)=O)(N3CCCCC3)CC2)cc1	Pf growth 96h 13µM

Compound activity from PubChem BioAssay.
